Source: ChEMBL document CHEMBL1961873, “Compounds: GSK PKIS; Assays: Nanosyn kinase panel” (2012)
“And” between values parts separate entries of the source, which are not always exact repeats. Equal entries are not always repeated.
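Note: values are mean inhibition figures from the GSK PKIS kinase panel.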

These compounds were tested against Phosphatidylinositol 4,5-bisphosphate 3-kinase catalytic subunit alpha isoform (Homo sapiens) (UniProt P42336). Details: at 0.1 µM.
Phosphatidylinositol 4,5-bisphosphate 3-kinase catalytic subunit alpha isoform (Homo sapiens), sequence (P42336 whole entry, canonical isoform): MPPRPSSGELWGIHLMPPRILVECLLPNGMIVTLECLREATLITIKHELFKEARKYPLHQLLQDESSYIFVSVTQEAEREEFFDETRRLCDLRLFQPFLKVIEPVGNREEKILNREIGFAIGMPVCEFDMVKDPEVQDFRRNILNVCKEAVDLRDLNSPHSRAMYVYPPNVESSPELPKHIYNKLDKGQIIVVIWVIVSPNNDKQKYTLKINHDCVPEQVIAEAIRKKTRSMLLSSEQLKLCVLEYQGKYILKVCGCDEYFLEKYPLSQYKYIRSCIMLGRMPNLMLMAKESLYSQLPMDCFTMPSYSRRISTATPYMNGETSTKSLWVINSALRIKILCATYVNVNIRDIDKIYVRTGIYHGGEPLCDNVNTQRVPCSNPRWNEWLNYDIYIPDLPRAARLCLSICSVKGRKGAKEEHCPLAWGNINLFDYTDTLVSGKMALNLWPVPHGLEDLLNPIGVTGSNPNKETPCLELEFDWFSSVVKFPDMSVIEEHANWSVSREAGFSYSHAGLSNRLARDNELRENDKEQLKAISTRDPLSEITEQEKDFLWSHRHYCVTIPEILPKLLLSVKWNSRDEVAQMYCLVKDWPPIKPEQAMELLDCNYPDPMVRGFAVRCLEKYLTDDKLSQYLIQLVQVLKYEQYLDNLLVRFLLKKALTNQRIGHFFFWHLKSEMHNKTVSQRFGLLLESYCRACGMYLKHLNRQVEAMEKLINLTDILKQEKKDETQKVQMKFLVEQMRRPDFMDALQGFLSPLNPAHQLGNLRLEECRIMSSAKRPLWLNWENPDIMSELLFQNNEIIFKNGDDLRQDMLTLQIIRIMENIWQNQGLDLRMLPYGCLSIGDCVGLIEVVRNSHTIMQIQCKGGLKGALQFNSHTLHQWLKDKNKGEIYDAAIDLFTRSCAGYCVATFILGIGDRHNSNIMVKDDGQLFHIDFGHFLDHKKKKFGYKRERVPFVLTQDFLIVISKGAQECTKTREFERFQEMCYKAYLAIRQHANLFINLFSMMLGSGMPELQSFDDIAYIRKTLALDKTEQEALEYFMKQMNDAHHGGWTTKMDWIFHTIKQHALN
Compound `O=C(O[C@H]1CN[C@H](C#Cc2cc3ncnc(Nc4ccc5c(cnn5Cc5ccccc5)c4)c3s2)C1)N1CCOCC1` has an inhibition of -1.75%.
Work on `Cn1c(-c2nonc2N)nc2cnccc21` yielded an inhibition of 1.04%.
For `Nc1ncnc2occ(-c3ccc(NC(=O)Nc4cc(C(F)(F)F)ccc4F)cc3)c12`, the inhibition was 0.21% and -1.3%.
With `O=C(Nc1n[nH]c2nnc(-c3cccnc3)cc12)C1CC1` the inhibition was 0.13%.
`COc1ccc2ncn(-c3cc(O[C@H](C)c4ccccc4C(F)(F)F)c(C(N)=O)s3)c2c1` showed an inhibition of 0.29%.
Work on `CCOc1ccc2c(-c3ccnc(Nc4cc(OC)cc(C(F)(F)F)c4)n3)cnn2n1` yielded an inhibition of -0.03%.
Compound `c1ccc(-c2n[nH]cc2-c2ccnc(-c3ccc(OCCn4ccnc4)cc3)c2)nc1` has an inhibition of 0.67%.
Work on `CCN1CCC(C(=O)Nc2n[nH]c3nnc(-c4cccc(F)c4F)cc23)CC1` yielded an inhibition of -1.4%.
For `Nc1nonc1-c1nc2cnccc2n1C1CC1`, the inhibition was 2.95% and 6.82%.
`O=C1Nc2ccccc2/C1=C1\CCc2cc(O)ccc21` was tested, and the inhibition was 3.67%.
`NC(=O)c1ccc2c(-c3ccnc(NCCCO)n3)c(-c3ccc(F)cc3)nn2c1` gave an inhibition of 2.83%.
Compound `NS(=O)(=O)c1ccc(N/N=C2\C(=O)Nc3cccc(CCc4ccncc4)c32)cc1` has an inhibition of 0.59%.
Work on `FC(F)(F)CNc1nccc(-c2cnn3ncccc23)n1` yielded an inhibition of 2.55%.
`COc1ccc(-c2nn3ncccc3c2-c2ccnc(Nc3ccc(F)c(F)c3)n2)cc1` gave an inhibition of 4.28%.
With `c1cnn2ncc(-c3ccnc(NCCCN4CCOCC4)n3)c2c1` the inhibition was 6.11%.
Compound `COc1cc(Nc2ncc(-c3ccccc3)o2)cc(OC)c1` has an inhibition of 8.32%.
In the case of `CCS(=O)(=O)c1ccc(OC)c(Nc2ncc(-c3cccc(C(C)=O)c3)o2)c1`, the inhibition is reported as 2.7%.
`COC(=O)Nc1nc2ccc(Oc3ccc(NC(=O)Nc4cc(C(F)(F)F)ccc4F)cc3)cc2s1` showed an inhibition of -0.49%.
In the case of `COc1ccc(Nc2ncc(-c3ccccc3)o2)cc1OC`, the inhibition is reported as -2.31%.
`NS(=O)(=O)c1cccc(N/C=C2\C(=O)Nc3ccccc32)c1` was tested, and the inhibition was 4.33%.
With `COc1cc(N2CCN(C(C)C)CC2)ccc1Nc1nc(Nc2cccc3ncccc23)c2cc[nH]c2n1` the inhibition was -0.92%.
For `COc1cc(N2CCN(C(C)C)CC2)ccc1Nc1nc(Nc2cccc(F)c2C(=O)O)c2cc[nH]c2n1`, the inhibition was 2.86%.
For `CN1CCC(C(=O)Nc2n[nH]c3nc(-c4ccc(O)cc4)c(Br)cc23)CC1`, the inhibition was 4.19% and 1.14%.
Work on `O=C(O[C@H]1CN[C@H](C#Cc2cc3ncnc(Nc4ccc(OCc5cccc(F)c5)c(Cl)c4)c3s2)C1)N1CCOCC1` yielded an inhibition of 4.94%.
With `CN(C)CCNC(=O)Nc1ccc(N(C)c2ccnc(Nc3ccc(CS(C)(=O)=O)cc3)n2)cc1` the inhibition was 2.6%.
With `NS(=O)(=O)c1ccc(N/N=C2\C(=O)Nc3ccc(C(=O)NCc4ccncc4)cc32)cc1` the inhibition was 0.9%.
Compound `Fc1ccc(Nc2nccc(-c3c(-c4ccc(C(F)(F)F)cc4)nn4ncccc34)n2)cc1F` has an inhibition of 3.44%.
With `CC1(C)CC(n2cnc(-c3ccc(F)cc3)c2-c2ccnc(N)n2)CC(C)(C)N1` the inhibition was 4.34%.
For `Cc1c2ccc(N(C)c3ccnc(Nc4cccc(S(N)(=O)=O)c4)n3)cc2nn1C`, the inhibition was 4.71%.
Work on `CN1CCC(n2cnc(-c3ccc(F)cc3)c2-c2ccnc(NCCO)n2)CC1` yielded an inhibition of 3.91%.
With `CS(=O)(=O)CCNCc1ccc(-c2ccc3ncnc(Nc4ccc(OCc5ccccc5)cc4)c3c2)o1` the inhibition was 2.93%.
